# From PubChem BioAssay AID758 (NMMLSC, 2007)
# The campaign covered roughly 190,000 compounds. About 110 (0.058%) were called active. Inconclusive results (about 2%) are left out. The sample holds actives, similar compounds and a random draw of the others, so the mix is not that of the screen. Values without a mark were called inactive.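 Rule for the calls: active = fluorescent GTP binding to Rab7 beads changed by at least 20 points from the 100% baseline, either direction, mostly lower; inconclusive = compound itself probably fluorescent, or too few beads counted; inactive = the rest.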
# System: Rab7 GTPase wild type (dog), Bodipy-FL-GTP binding
# Experiment: wildtype dog Rab7 nucleotide binding alteration – biochemical, multiplex bead flow cytometry, primary screen (AID 758);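 note: median green fluorescence of bound Bodipy-FL-GTP per Rab7 bead population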
# Conditions: GST-Rab7 beads, fluorescent GTP binding, at 10 µM, actives lie on both sides, untreated = 100%, excess cold GTP = 0%
row,SMILES,GTP binding activity (percent of control)
1,NC(=O)c1ccc(CN2CCC(Cc3ccccc3)CC2)cc1,110%
2,CCN(CC(=O)Nc1ccc(Cl)c(S(=O)(=O)N(C)C)c1)Cc1nc2ccccc2c(=O)[nH]1,105%
3,CCc1c(SCCC(=O)O)nc2ccccc2c1C,99%
4,CCCCC(CC)CNC(=O)C(=O)C1C(=O)Nc2ccccc21 (stereo not drawn),103%
5,CC(C)N1CCC(N2CCN(Cc3cccnc3)CC2CCO)CC1 (stereo not drawn),104%
6,Cc1ccc(-c2cc(C(F)(F)F)n3ncc(C(=O)N4CCCCC4c4cccnc4)c3n2)cc1 (stereo not drawn),97%
7,Cc1cccc(Oc2c([N+](=O)[O-])c(=O)n(C)c3ccccc23)c1,100%
8,CCC(C)NC(=O)c1nn(C)c(=O)c2ccccc12 (stereo not drawn),103%
9,CCCN(CCC)CCCNC(=O)CNC(=O)c1nn(-c2ccc(OC)cc2)c(=O)c2ccccc12,95%
10,Cc1ccc(C2NC(C(=O)O)CS2)cc1 (stereo not drawn),103%
11,CCOC(=O)C1(CC2CCCCO2)CCN(Cc2nc(-c3cccs3)oc2C)CC1 (stereo not drawn),99%
12,CCN(Cc1ccccc1)S(=O)(=O)c1cc(C(=O)O)ccc1OC,107%
13,CN(CCc1cnn(C)c1)Cc1cn(C)nc1-c1ccccc1F,100%
14,N#Cc1c(-c2ccc(F)cc2)nc(-c2ccccc2)[nH]c1=O,93%
15,CN(CC(=O)Nc1ccccc1F)CC(=O)Nc1ccccc1Br,105%
16,CC1(C)C2CCC1(C)C(OC(=O)c1ccc(O)cc1)C2 (stereo not drawn),97%
17,Cc1ccccc1OCCC(=O)OCC(=O)NC(C)c1ccccc1 (stereo not drawn),95%
18,COC(=O)c1ccc(CN2CCC(CO)(Cc3ccc(OC)cc3)CC2)cc1,103%
19,CCCNC(=O)c1c(Cl)cnn1-c1ccc(C)cc1,96%
20,CC(=O)NC(=S)NNC(=O)c1ccc(Br)cc1,108%
21,CN(C)C(=O)N1CCNCC1,106%
22,COc1c(F)c(F)c(C(=O)O)c(Nc2ccccc2C)c1F,96%
23,COc1ccc2cc(CCl)c(Cl)nc2c1,91%
24,COCCCNC(=S)NNC(=O)C(O)(c1ccccc1)c1ccccc1,109%
25,O=C(c1snnc1-c1ccccc1)N1CCOCC1,100%
26,COCCCNc1nc2c(-c3cccc(C(F)(F)F)c3)nnn2c2ccccc12,105%

row,SMILES,GTP binding activity (percent of control)
1,Cc1ccc(NC(=O)CNCc2ccccn2)cc1S(=O)(=O)N(C)C,101%
2,C/C(CC(=O)Nc1cccc(C(F)(F)F)c1)=N\NC(=O)C(=O)NCC(C)C,96%
3,O=C(NNC(=S)NCc1ccco1)C(c1ccccc1)c1ccccc1,105%
4,COc1ccccc1-c1nc(SC)n[nH]1,97%
5,O=C(c1cccc(S(=O)(=O)N2CCCC2)c1)N(Cc1ccco1)C1CCS(=O)(=O)C1 (stereo not drawn),97%
6,COc1ccc(-c2[nH]ncc2CN(C)Cc2cccnc2)c(F)c1,96%
7,Cc1ccc(OCCCC(=O)NC(C)c2ccccc2)c(C)c1 (stereo not drawn),97%
8,CC(C)(C)c1cnnn1-c1ccc([N+](=O)[O-])cc1,94%
9,COc1cc2[nH]c(=O)n(Cc3ccc(C(=O)NC4CCN(Cc5ccccc5)CC4)cc3)c(=O)c2cc1OC,104%
10,CC1(C)CC(N(Cc2ccccc2)C(=O)Cc2ccccc2)CCO1 (stereo not drawn),101%
11,COC(=O)c1c(NC(C)=O)sc(C(=O)Nc2ccccc2OC)c1C,106%
12,CCCNS(=O)(=O)c1ccc(CCC(=O)N2CCCC2)cc1,104%
13,C[C@H](NC(=O)c1ccccc1Cl)C(=O)OCCOc1cccc(Cl)c1,94%
14,CC1=CC=CN2C1=NC(=O)CC2(C)C(=O)N(CC(=O)NC1CCCC1)c1ccccc1C (stereo not drawn),104%
15,O=C(Cc1ccccc1Cl)N1CCN(c2ccccn2)CC1,98%
16,CCc1ccc(CN(C)C(=O)CCc2nnc(-c3ccc(-c4ccccc4)cc3)o2)nc1,96%
17,COc1ccc(C(=O)NNc2cc(C)nc(NNC(=O)c3ccc(OC)cc3)n2)cc1,102%
18,Fc1cc(Br)ccc1NC(=S)Nc1cccnc1,104%
19,CCN(CC)S(=O)(=O)c1ccc(OC(C)C)c(N)c1,107%
20,CC(C)(C)NC(=O)COC(=O)c1cc(Cl)ccc1[N+](=O)[O-],102%
21,CCOC(=O)/C(C#N)=C/c1cn(CCC(=O)O)nc1-c1ccc(Br)cc1,102%
22,CCOC(=O)CNC(=O)CSc1ccc2nnc(-c3cccnc3)n2n1,96%
23,Cc1nc2sc3c(c2c(=O)n1NC(=O)CCl)CCCC3,90%
24,CCCCN(C(=O)/C=C/c1ccco1)c1c(N)n(CC(C)C)c(=O)[nH]c1=O,98%
25,CN1CCN(S(=O)(=O)c2cccc(C(=O)O)c2)CC1,98%
26,Cc1ccccc1NS(=O)(=O)CCCCC(Cl)(Cl)Cl,96%

row,SMILES,GTP binding activity (percent of control)
1,O=[N+]([O-])/C(N=Nc1ccccc1)=N\Nc1ccccc1,101%
2,OCCC1CN(Cc2cnc(-c3ccccc3)s2)CCN1CCc1ccccc1 (stereo not drawn),106%
3,O=C(CS(=O)(=O)c1ccccc1)Nc1ccc(S(=O)(=O)Nc2ccccn2)cc1,107%
4,O=C(Nc1ccccc1F)c1ccccc1-c1ccccc1,74% (active)
5,COc1ccc(NC(=O)c2c(SC)nsc2SC)cc1,103%
6,CCOC(=O)c1ccc(NC(=O)c2cc(=O)[nH]c3ccccc23)cc1,94%
7,CCOC(=O)CCCNC(=O)COC(=O)/C=C/c1ccc2c(c1)OCO2,90%
8,CCSC1=NCCN1S(=O)(=O)c1ccc(F)cc1,105%
9,CC(=O)Nc1ccc(Nc2nc3c(S(=O)(=O)c4ccc(C)c(C)c4)nnn3c3ccccc23)cc1,97%
10,CCN(CC)CCCSc1nc2ccccc2s1,104%
11,CN(C)S(=O)(=O)c1cccc(NC(=S)NCc2ccc3c(c2)OCO3)c1,104%
12,NS(=O)(=O)c1cccc(NC(=O)CN2CCCc3ccccc32)c1,93%
13,Cc1ccc(CSc2nc3[nH]ncc3c(=O)[nH]2)cc1,93%
14,O=C(NNC1=C(C(=O)C(F)(F)F)CCC1)c1ccncc1,106%
15,C/C(=N\Nc1nc(N2CCOCC2)nc(N2CCOCC2)n1)c1ccc([N+](=O)[O-])cc1,96%
16,CC(OC(=O)c1ccccc1OCc1ccc(Cl)cc1)C(N)=O (stereo not drawn),102%
17,O=C(NCc1ccncc1)NC12CC3CC(CC(C3)C1)C2,104%
18,CCCCn1c(N)c(N2CCOCC2)c(=O)n(CC(=O)NCCc2ccccc2)c1=O,105%
19,O=C(O)CCCCOn1ccnc1,97%
20,CN(C)c1ccc(C2Nc3ccccc3C(=O)N2NS(=O)(=O)c2ccccc2)cc1 (stereo not drawn),95%
21,OCC1(Cc2ccccc2C(F)(F)F)CCN(Cc2cccc3cnccc23)CC1,96%
22,CC(O)c1cccc(NC(=O)Cc2cccc3ccccc23)c1 (stereo not drawn),93%
23,Cc1ccccc1NC(=O)c1nn(-c2ccc(F)c(F)c2)ccc1=O,95%
24,CCn1c(SCc2ccccc2)nc2c(c1=O)SCC2,94%
25,Cc1ccc(C2CCN(C(=S)Nc3cccc(Cl)c3)C2)cc1 (stereo not drawn),101%
26,COc1ccc2c(c1)CCC/C2=N\OC(=O)c1ccccc1F,105%

row,SMILES,GTP binding activity (percent of control)
1,OCCNCc1cccc(OCc2ccccc2Cl)c1,97%
2,Cc1cccc(N2CCN(c3ccc(NC(=O)/C=C\C(=O)O)cc3)CC2)c1,97%
3,CC(CC(=O)Nc1ccccc1)n1ccnc1 (stereo not drawn),96%
4,CC(OC(=O)CCc1nc(=O)c2ccccc2n1C)C(=O)NCc1ccc2c(c1)OCO2 (stereo not drawn),97%
5,Cc1cccc(/C(N)=N/OC(=O)c2ccccc2Cl)c1,95%
6,Cc1ccc(Nc2c(F)c(F)c(F)c(F)c2C(=O)O)c(C)c1,121% [activator] (active)
7,Clc1cccc(-c2nc(NCC3CCCO3)c3ccccc3n2)c1 (stereo not drawn),96%
8,Cc1cc([N+](=O)[O-])ccc1NC(=O)c1ccc(NC(=O)C(C)C)cc1,98%
9,COc1ccc(CNC(=O)COC(=O)/C=C/c2ccc(S(=O)(=O)N3CCOCC3)cc2)cc1,100%
10,O=C(Nc1ccc(Br)cn1)c1ccc([N+](=O)[O-])cc1Cl,98%
11,Cc1ccc(C)c(Cn2nnc3c(=O)[nH]c(C(=O)Nc4ccc(F)cc4)nc32)c1,102%
12,Cc1ccc(N2C(=O)C(CC(=O)Nc3cccc(F)c3)N(CCc3ccncc3)C2=O)cc1 (stereo not drawn),97%
13,Cc1[nH]nc(SCC(=O)NCC(C)C)c1[N+](=O)[O-],96%
14,COC(=O)CCC(=O)N1CCCC(CO)(Cc2ccccc2)C1 (stereo not drawn),98%
15,CSc1nsc(SC)c1NC(=O)OC1CCCCC1,20% (active)
16,CCN(CC)CCNS(=O)(=O)c1ccc(/C=C/C(=O)O)cc1,98%
17,CSc1ccc(CN2C(=O)NC3(CCCCCC3)C2=O)cc1,97%
18,C/C(CC(=O)N1CCN(C=O)CC1)=N\NC(=O)c1ccc(Br)cc1,102%
19,CCOc1cc(/C=C2/C(=N)N3OC(C)=CC3=NC2=O)ccc1OC,93%
20,O=C(C1CCN(C2CCN(Cc3ccc4cc(F)ccc4n3)CC2)CC1)N1CCCC1,98%
21,S=C(Nc1ccc2c(c1)OCO2)N1CCCC1,104%
22,O=C(NNC(=O)C1C2CCC(C2)C1C(=O)O)c1ccc(Cl)cc1 (stereo not drawn),103%
23,CC(=O)c1cc(C#N)c(SCC(=O)Nc2nccs2)nc1C,96%
24,Cc1cccc(N2CCN(c3ccc(C(N)=O)cc3[N+](=O)[O-])CC2)c1C,95%
25,CCOCCCNCc1cc(Br)ccc1OCC,95%
